This is an account of results in PubChem BioAssay AID1851 (National Center for Advancing Translational Sciences (NCATS), 2009).

Broadly, the AC50 is the midpoint of the concentration-response curve, whichever way the signal moves.

Molecules are shown by their SMILES. The whole screen tested about 16,000 compounds, of which about 5,800 (36%) were called active. Not shown: some 23% with an inconclusive outcome. Calls come from the whole dose curve; as a rule, active = well fitted curve in the direction sought with a large enough effect; inconclusive = small, poorly fitted or top-dose-only effect, or effect the other way; inactive = no such curve, though single readings can be large or run the other way. This is one part of the list.
% is set by controls: 0 for no effect and ±100 for the full control effect.

Sequence of Cytochrome P450 2C19 (Homo sapiens) (P33261 whole entry, looked up): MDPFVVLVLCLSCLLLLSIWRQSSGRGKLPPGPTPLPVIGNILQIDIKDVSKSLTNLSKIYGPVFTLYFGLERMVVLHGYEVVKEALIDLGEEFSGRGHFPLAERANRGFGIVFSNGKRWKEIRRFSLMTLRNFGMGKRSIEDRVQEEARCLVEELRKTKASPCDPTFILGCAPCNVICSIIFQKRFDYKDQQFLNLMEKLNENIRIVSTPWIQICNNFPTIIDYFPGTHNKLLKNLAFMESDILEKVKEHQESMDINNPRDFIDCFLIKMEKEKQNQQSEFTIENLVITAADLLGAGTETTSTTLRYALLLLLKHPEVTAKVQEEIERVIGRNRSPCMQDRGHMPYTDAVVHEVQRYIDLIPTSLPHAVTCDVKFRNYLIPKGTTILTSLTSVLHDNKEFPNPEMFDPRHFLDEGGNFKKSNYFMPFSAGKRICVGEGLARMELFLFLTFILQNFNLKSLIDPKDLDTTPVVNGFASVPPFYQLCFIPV

This test concerns the target Cytochrome P450 2C19 (Homo sapiens) (UniProt P33261). As to the kind of experiment: Cytochrome panel assay with activity outcomes. The note with it: recombinant CYP, pro-luciferin dealkylation, luminescence, p450-cyp2c19; series mostly up to 57.1 µM; activity, negative = inhibition: at the top concentration.
For `CC(C)(C)NS(=O)(=O)c1ccc(NS(=O)(=O)c2ccc(F)cc2)cc1`, the “activity, negative = inhibition” value was 4.37% (inactive). Still for that read-out and setting: for `CC(CO)(CO)N=Cc1cc(I)cc(I)c1O` the value was -13.1% [at 11.4 µM] (inactive); for `NC(Cc1ccccc1)=NCC(=O)O`, 18.2% [at 11.4 µM] (inactive). For `O=S(=O)(c1ccccc1)N1CCC2(CCCN(c3ccccn3)C2)CC1`, the half-maximal activity concentration (AC50) is 0.158 µM (active).

As for `CCCn1c(CC)nc([N+](=O)[O-])c1S(=O)(=O)c1ccccc1`, the concentration at half-maximal activity (AC50) was 14.1 µM (active).

With `O=C(O)CCCSc1nc2ccccc2s1`, the “activity, negative = inhibition” value is 20.2% [at 11.4 µM] (inactive). The same measure, in the same setting: for `Nc1ccc(S(=O)(=O)Nc2ncccn2)cc1` the value was 25.6% [at 25.6 µM] (inactive); for `NC(=S)SCCC(=O)O`, -6.93% [at 11.4 µM] (inactive). With `Cc1nc(NC(=O)c2ccco2)sc1-c1csc(Nc2ccc(Cl)cc2Cl)n1`, the AC50 was 0.355 µM (active). Same read-out and setting: under `CCCCN=c1sc(C(=O)OC)cc(=O)n1CCCC` stands 2.24 µM (active).

Take `CN(C)c1ccc(-c2noc(C3CCN(S(=O)(=O)c4cccc(C(=O)O)c4)CC3)n2)cc1`: the “activity, negative = inhibition” value is -27.6% (inactive). Turning to `CCOC(=O)/C(C#N)=C1/C=CN(C)C=N1`, the “activity, negative = inhibition” value was 10.6% (inactive).

In the case of `CCOC(=O)/C(C#N)=C1/SC(CC)C(=O)N1c1ccc(Br)cc1` (stereo unspecified), the AC50 was 1.58 µM (active).

Regarding `CC(C)OCCCn1c(=S)[nH]c2ncccc2c1=O`, the concentration at half-maximal activity (AC50) is 14.1 µM (active). With `Cn1c(=O)c2[nH]c(SCc3ccccn3)nc2n(C)c1=S`, the activity, negative = inhibition is 29.1% [at 11.4 µM] (inactive). Consider `COCCNC(=O)COC(=O)/C=C/c1cnc2ccccc2n1`, for which the AC50 was 22.4 µM (active). As for `CC(C)(C)CC(C)(C)c1cc(O)c(O)c(CN2CCCCC2)c1`, the activity, negative = inhibition is -5.03% [at 11.4 µM] (inactive). As to `O=C1C=C(Nc2ccc(Cl)cc2)CC(c2ccc(Cl)cc2)C1` (stereo unspecified), the concentration at half-maximal activity (AC50) was 1.58 µM (active). In the case of `O=C1O[C@H](CN2CCOCC2)CN1/N=C\c1ccc([N+](=O)[O-])o1`, the “activity, negative = inhibition” value is 8.96% [at 25.6 µM] (inactive). Regarding `Cn1c(/C=C/c2ccc([N+](=O)[O-])o2)nc2ccccc2c1=O`, the concentration at half-maximal activity (AC50) is 14.1 µM (active). The same measure, in the same setting: under `CN(Cc1ccco1)c1ncnc2ccc(-c3ccccc3Cl)cc12` stands 3.16 µM (active). On to `C[C@](N)(Cc1ccc(O)c(O)c1)C(=O)O`, for which the “activity, negative = inhibition” value was 26% (inactive). Regarding `CCC(C)C(NC(=O)OCc1ccccc1)C(=O)OCN1C(=O)c2ccccc2C1=O` (stereo unspecified), the AC50 is 3.16 µM (active).

On to `CN(C)C(=O)c1ccc(-c2ccc3ncnc(N4CCC(C(=O)O)CC4)c3c2)cc1`, for which the “activity, negative = inhibition” value is 6.88% (inactive). On the same count and under the same terms, under `O=C1CCCC=C1[C@H](O)c1ccc([N+](=O)[O-])cc1` stands -22% [at 11.4 µM] (inactive). Regarding `Cc1nn(CC(=O)NCc2ccccc2Cl)c(C)c1[N+](=O)[O-]`, the AC50 is 15.8 µM (active).

On to `Cc1snc(SCC(=O)N/N=C(\N)COc2cccc(C(F)(F)F)c2)c1C#N`, for which the AC50 is 4.47 µM (active). Still for that read-out and setting: for `Cc1cc(O)c(C(C)C)cc1C1(c2cc(C(C)C)c(O)cc2C)OC(=O)c2ccccc21` the value was 3.16 µM (active). As for `CCC(=O)NC(NC(=O)CC)C(Cl)Cl`, the “activity, negative = inhibition” value is 3.92% (inactive).

Consider `C/C(C[n+]1ccccc1)=N\N=C(N)N`, for which the activity, negative = inhibition was 40.3% [at 11.4 µM] (inactive). Same read-out and setting: under `O=C(Nc1cccc(F)c1)N1CCC2(CC1)CCN(C(=O)c1csnn1)CC2` stands -22.8% (inactive); under `CC1CC(C)CN(CCCNC(=O)C2CCCN(c3nnc(N4CCCC4=O)s3)C2)C1` (stereo unspecified), -4.77% (inactive).

Turning to `CSc1nnc(-c2ccc(Cl)cc2Cl)o1`, the AC50 was 25.1 µM (active). `CN1CCN(CC(O)c2ccccc2)CC1` (stereo unspecified): the “activity, negative = inhibition” value is -12.4% (inactive).

Turning to `O=C(/C=C\c1ccc(O)c(O)c1)O[C@@H]1C[C@](O)(C(=O)O)C[C@@H](O)[C@@H]1O`, the activity, negative = inhibition is 5.78% [at 25.6 µM] (inactive). On the same count and under the same terms, for `COc1cc(S(C)=O)ccc1-c1nc2ncccc2[nH]1` (stereo unspecified) the value was 18.6% [at 25.6 µM] (inactive). On the same count and under the same terms, under `Oc1ccc2ccccc2c1C=NCc1c(O)ccc2ccccc12` stands -16.5% [at 11.4 µM] (inactive).

With `COc1cccc(N(C(=O)Cn2nnc(-c3ccc(C)cc3)n2)C(C(=O)NC(C)(C)C)c2c[nH]c3ccccc23)c1` (stereo unspecified), the AC50 was 10 µM (active). Turning to `C/C(=C\c1ccc(Cl)cc1)C(C)(C)C(=O)O`, the activity, negative = inhibition is -25.9% [at 11.4 µM] (inactive). With `S=C(NCc1ccco1)N1CCN(C(c2ccccc2)c2ccccc2)CC1`, the half-maximal activity concentration (AC50) is 7.08 µM (active). Turning to `CC(C)Cn1cnc2c(SCc3ccccn3)nc(N)nc21`, the activity, negative = inhibition is 9.26% [at 11.4 µM] (inactive).

In the case of `CCN(CCO)C[C@H]1CCC[C@H]2CCCC[C@@H]21`, the activity, negative = inhibition was 12.1% [at 11.4 µM] (inactive). Regarding `Cc1ccc(C)c(-c2cc(C(=O)Nc3sc(C)c(C)c3C(N)=O)c3ccccc3n2)c1`, the AC50 is 2.24 µM (active). In the case of `COc1cccc(Cn2c(=O)c(-c3cccs3)nc3cnc(N4CCN(C)CC4)nc32)c1`, the “activity, negative = inhibition” value was -17.6% (inactive). Turning to `COC(=O)CSC1=C(C#N)C(c2cccc(F)c2)CC(=O)N1` (stereo unspecified), the concentration at half-maximal activity (AC50) is 11.2 µM (active). Still for that read-out and setting: for `COc1ccc(S(=O)(=O)N(CC(=O)N2CCCC2)Cc2ccccc2)cc1` the value was 5.62 µM (active).

On to `CCOc1ccc(-n2c(SCC(=O)Nc3ccc(OC)cc3OC)nc3c(c2=O)SCC3)cc1`, for which the half-maximal activity concentration (AC50) is 5.01 µM (active). Regarding `CO[C@@H]1COC(=O)C/C=C\[C@@H](C)[C@H](OC)COC(=O)[C@@H](C)COC(=O)C/C=C\[C@H]1C`, the activity, negative = inhibition was 4.43% [at 11.4 µM] (inactive). `COc1cc(CNC(=O)CCCC/C=C\C(C)C)ccc1O`: the half-maximal activity concentration (AC50) is 7.94 µM (active).

In the case of `O=C(Nc1ccc2c(c1)OCCO2)C1CCN(C(=O)c2ccccc2)CC1`, the half-maximal activity concentration (AC50) is 22.4 µM (active). With `CCC[C@@H]1C[C@@]1(CCC)C(NC(=O)OCc1ccccc1)c1ccc(-c2ccccc2)cc1` (stereo partly specified), the AC50 was 1.26 µM (active). Consider `Cc1cccc(CSc2cccc3cccnc23)c1`, for which the half-maximal activity concentration (AC50) is 2.24 µM (active).

Consider `Cn1c(=O)[nH]c(=O)c2c1nc(CN1CCOCC1)n2Cc1ccccc1`, for which the “activity, negative = inhibition” value is -14.7% (inactive). Still for that read-out and setting: under `Cn1c(=O)[nH]c(=O)c2c1nc(NCCCO)n2CCCc1ccccc1` stands -38.3% (inactive). Consider `O=C(CN(c1ccccc1)S(=O)(=O)c1ccccc1)NCCSCc1ccco1`, for which the AC50 is 8.91 µM (active). Regarding `N#Cc1cccc(C(c2nnnn2C2CCCC2)N2CCCCCC2)c1` (stereo unspecified), the AC50 is 5.62 µM (active). Regarding `O=C(CCNS(=O)(=O)c1cccs1)N1CCCCCC1`, the half-maximal activity concentration (AC50) is 3.16 µM (active). As to `NC(=O)C[C@H](N)C(N)=O`, the activity, negative = inhibition was -4.71% [at 11.4 µM] (inactive). Same read-out and setting: for `NS(=O)(=O)Cc1noc2ccccc12` the value was -11.9% (inactive). Regarding `COc1ccccc1CN1CC[C@@]2(CCCN(C(=O)c3c(C)noc3C)C2)C1`, the “activity, negative = inhibition” value is -31.8% (inactive). On to `COc1ccc2cc(CCNC(=O)C3CC3)c(=O)[nH]c2c1`, for which the “activity, negative = inhibition” value is 15.9% (inactive).
